Test systems include EKVX NSCLC; SN12C renal; UO-31 renal; TK-10 renal; ACHN renal; A498 renal; CCRF-CEM leukemia; MOLT-4 leukemia; SR leukemia; RPMI-8226 leukemia; OVCAR-8 ovarian; OVCAR-5 ovarian; OVCAR-4 ovarian; SK-OV-3 ovarian; IGROV1 ovarian; OVCAR-3 ovarian; HS 578T breast; NCI/ADR-RES ovarian; T-47D breast; CAKI-1 renal.
Holding throughout (test): NCI-60 one-dose screen, 48 h (100 = growth as untreated, 0 = no growth, -100 = all killed)
Holding throughout (details): 10 µM unless noted

Each structure is given as a SMILES string. This is part of a sample that, as a whole, favours compounds with a hit. Of some 83,000 tested, about 20% had one in any assay.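 Note: values are percent growth. 100 is the growth of untreated cells, values between 100 and 0 indicate rising inhibition; between -100 and 0 indicates cell death.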 A number with no mark means an inactive call. Active and inactive are the calls of the source. How the source made its calls: active means growth percent below 10; inactive means the rest.

For the compound `COc1cc(-c2nc3ccc(-c4nnc(SCC(=O)Nc5ccc(C(=O)/C=C/c6ccc(Cl)cc6)cc5)o4)cc3[nH]2)cc(OC)c1OC`, the growth is 99.5% in the test with EKVX NSCLC; 90.4% with SN12C renal; 84% in the test with UO-31 renal; 120% with TK-10 renal; 96.8% in the test on ACHN renal; 83.2% with A498 renal. For the same compound, the growth was 81.6% with CCRF-CEM leukemia; 79.5% in the test with MOLT-4 leukemia; 60.4% in the test with SR leukemia; 57.2% in the test on RPMI-8226 leukemia; 92.5% in the test with OVCAR-8 ovarian; 99.2% with OVCAR-5 ovarian. Moreover, the growth was 100% in the test with OVCAR-4 ovarian; 121% in the test on SK-OV-3 ovarian; 81.6% in the test on IGROV1 ovarian; 97.9% in the test on OVCAR-3 ovarian; 87.9% with HS 578T breast; 106% in the test with NCI/ADR-RES ovarian. In addition, the growth in the test with T-47D breast is 80.4%.
Turning to `Cc1c(Nc2nnc(SCC(=O)Nc3sc4c(c3C#N)CCCC4)s2)c(=O)n(-c2ccccc2)n1C`, the growth is 97.4% with EKVX NSCLC; 106% in the test on SN12C renal; 97.3% in the test on UO-31 renal; 135% with TK-10 renal; 100% with ACHN renal; 109% in the test with A498 renal. The growth was 99.4% in the test on CCRF-CEM leukemia; 92.7% in the test with MOLT-4 leukemia; 98.5% in the test with SR leukemia; 96.7% in the test with RPMI-8226 leukemia; 100% in the test on OVCAR-8 ovarian; 114% in the test with OVCAR-5 ovarian. Besides, the growth in the test with OVCAR-4 ovarian is 108%; with SK-OV-3 ovarian, 120%; with IGROV1 ovarian, 104%; in the test with OVCAR-3 ovarian, 99.1%; in the test with HS 578T breast it was 109%; in the test on NCI/ADR-RES ovarian, 99.5%. Besides, the growth with T-47D breast was 97.3%.
Turning to `CCOc1ccc2nc(NC(=O)c3ccc(C(F)(F)F)cc3)sc2c1`, the growth in the test with EKVX NSCLC is 102%; with SN12C renal it was 101%; in the test with UO-31 renal, 104%; in the test on TK-10 renal, 95.4%; in the test with ACHN renal it was 110%; in the test with A498 renal, 95.7%. Further, the growth in the test with CCRF-CEM leukemia was 92.1%; with MOLT-4 leukemia, 103%; in the test with SR leukemia it was 89.5%; in the test with RPMI-8226 leukemia, 100%; with OVCAR-8 ovarian, 107%; in the test with OVCAR-5 ovarian, 105%. Moreover, the growth in the test with OVCAR-4 ovarian is 107%; in the test on IGROV1 ovarian, 113%; in the test with OVCAR-3 ovarian, 109%; in the test with HS 578T breast, 114%; in the test with T-47D breast, 97.7%.
`CC(C)(C)OC(=O)N1C(=O)c2c(c3c4ccccc4[nH]c3c3ccc4ccccc4c23)C1=O`: the growth is 67.7% with EKVX NSCLC; 52.6% in the test with SN12C renal; 40.4% in the test with UO-31 renal; 36.8% in the test on TK-10 renal; 34.5% in the test with ACHN renal; -2.67% (active) in the test with A498 renal. The growth in the test with CCRF-CEM leukemia is 44.4%; in the test on MOLT-4 leukemia it was 38.2%; in the test on SR leukemia it was 23%; in the test with RPMI-8226 leukemia, 45.4%; with OVCAR-8 ovarian it was 60.7%; in the test with OVCAR-5 ovarian it was 63.8%. Also, the growth with OVCAR-4 ovarian is 77.4%; in the test with SK-OV-3 ovarian, 45.7%; in the test with IGROV1 ovarian, 52.7%; in the test on HS 578T breast, 49.7%; in the test with NCI/ADR-RES ovarian, 75.5%; in the test on T-47D breast it was 32.6%.
Turning to `CSCCC(C(=O)O)N1C(=O)/C(=C/c2ccc(O)c(O)c2)SC1=S` (stereo unspecified), the growth in the test with EKVX NSCLC was 96.2%; in the test with SN12C renal, 99.2%; in the test on UO-31 renal it was 89.3%; with ACHN renal, 99.9%; in the test with CAKI-1 renal it was 95.6%; in the test with A498 renal, 85.3%. Also, the growth is 105% in the test with CCRF-CEM leukemia; 108% with MOLT-4 leukemia; 103% in the test with SR leukemia; 110% in the test with RPMI-8226 leukemia; 108% with OVCAR-8 ovarian; 94.6% with OVCAR-5 ovarian. Moreover, the growth with OVCAR-4 ovarian is 101%; in the test with SK-OV-3 ovarian, 110%; with IGROV1 ovarian, 98.9%; in the test on OVCAR-3 ovarian, 111%; in the test on HS 578T breast it was 104%; with NCI/ADR-RES ovarian it was 108%. Besides, the growth with T-47D breast was 95.1%.
Turning to `C#Cc1nc(C2=C(C)C(O)/C(=N/O)C2)cs1` (stereo unspecified), the growth in the test on EKVX NSCLC is 91.3%; with SN12C renal, 99.9%; in the test on UO-31 renal it was -91.1% (active); with TK-10 renal, 162%; in the test on ACHN renal it was 21.5%; with CAKI-1 renal it was 76.5%. In addition, the growth with MOLT-4 leukemia is 86.5%; with SR leukemia it was -32.8% (active); in the test with RPMI-8226 leukemia, -15.4% (active); with OVCAR-8 ovarian, 94.3%; in the test with OVCAR-5 ovarian, 100%; with OVCAR-4 ovarian it was 89.6%. In addition, the growth with SK-OV-3 ovarian is 111%; in the test on IGROV1 ovarian, -41.6% (active); in the test with OVCAR-3 ovarian it was 125%; with HS 578T breast it was 97.6%; in the test with NCI/ADR-RES ovarian, 1% (active); in the test with T-47D breast, 89.9%.
Regarding `CC(O)C(NC(=O)C1CCCN1C(=O)CNC(=O)C1CC(=O)NCC(=O)NC(Cc2c[nH]c3ccccc23)C(=O)NC(Cc2ccc(O)cc2)C(=O)NCC(=O)NC(CO)C(=O)NC(CCC(N)=O)C(=O)NC(Cc2c[nH]c3ccccc23)C(=O)N1)C(=O)NCC(=O)NC(CCC(N)=O)C(=O)NC(CCCNC(=N)N)C(=O)NC(CC(=O)O)C(=O)O` (stereo unspecified), the growth in the test on EKVX NSCLC was 100%; with SN12C renal, 101%; with UO-31 renal, 83.3%; in the test on TK-10 renal, 116%; with ACHN renal, 96.2%; in the test on CCRF-CEM leukemia it was 94.7%. The growth is 94.5% in the test with SR leukemia; 83.5% in the test with RPMI-8226 leukemia; 101% in the test on OVCAR-8 ovarian; 110% with OVCAR-5 ovarian; 99.8% in the test with OVCAR-4 ovarian; 106% in the test with SK-OV-3 ovarian. The growth with IGROV1 ovarian was 105%; in the test on OVCAR-3 ovarian it was 102%; in the test with HS 578T breast it was 102%; with NCI/ADR-RES ovarian, 104%; in the test on T-47D breast, 106%.
As for `[Cl][Ru].c1ccc(-c2cccc(-c3ccccn3)n2)nc1.c1ccc(-c2ccnc3c2ccc2c(-c4ccccc4)ccnc23)cc1`, the growth in the test on EKVX NSCLC was 62.7%; with SN12C renal, 20.1%; in the test with UO-31 renal it was 79.6%; in the test on ACHN renal, 96.7%; with CAKI-1 renal, 80.3%; in the test on A498 renal it was 54.9%. The growth was 38% in the test on CCRF-CEM leukemia; 41.4% with MOLT-4 leukemia; 11% with SR leukemia; -10.5% (active) in the test on RPMI-8226 leukemia; 68.2% with OVCAR-8 ovarian; 68.1% in the test on OVCAR-5 ovarian. In addition, the growth is 47.3% with OVCAR-4 ovarian; 46.8% in the test on SK-OV-3 ovarian; 21.4% in the test with IGROV1 ovarian; 13.8% with OVCAR-3 ovarian; 13.4% with HS 578T breast; 71.5% with NCI/ADR-RES ovarian. In the test on T-47D breast, the growth was 14.2%.

These data come from PubChem BioAssay (NCI).
